Molecules are shown by their SMILES. Screen size: about 290,000 compounds; about 3,100 (1.1%) were called active. What follows is part of a selection rich in actives, with near analogues and random picks from the rest. Unmarked numbers belong to inactive results. No stated cut-off is given here; in the data, active means inhibition above about 16% (passing the limit was not always enough); inactive means the rest.

For orientation: inhibition means the relative decrease from the control value, in per cent.

The assay deals with Neuropeptides B/W receptor type 1 (Homo sapiens) (UniProt P48145). The assay can be described thus: GPR7 receptor antagonists, primary screen, cell-based, fluorescence, single concentration (AID 1861).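 Further: cells stimulated with the agonist NPW; 0% = agonist with vehicle and 100% = vehicle without agonist.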 Particulars: GPR7-expressing cells, fluorescence antagonist assay; at 4.4 µM; hits give high values.
Sequence of Neuropeptides B/W receptor type 1 (Homo sapiens) (P48145 whole entry, looked up): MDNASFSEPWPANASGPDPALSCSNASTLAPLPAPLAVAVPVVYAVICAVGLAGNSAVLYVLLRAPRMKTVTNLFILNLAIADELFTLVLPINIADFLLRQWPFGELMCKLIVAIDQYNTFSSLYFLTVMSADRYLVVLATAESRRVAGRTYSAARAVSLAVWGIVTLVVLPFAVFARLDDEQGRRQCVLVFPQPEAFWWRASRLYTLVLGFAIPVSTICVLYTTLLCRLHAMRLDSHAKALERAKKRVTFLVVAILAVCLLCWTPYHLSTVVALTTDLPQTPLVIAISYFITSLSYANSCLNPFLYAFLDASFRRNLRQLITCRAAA
With `Clc1ccc(C2CC(c3cccs3)n3ncnc3N2)cc1Cl` (configuration not stated), the inhibition is 24.9% (active).
On to `Cc1ccnc(N2C(=O)c3ccccc3C2Nc2ccc3c(c2)OCCO3)c1` (configuration not stated), for which the inhibition was -8.69%.
In the case of `CCN(CC)c1ccc([N+](=O)[O-])cc1C(=O)O` it was -0.91%; in that of `O=C(CCCN1CCc2[nH]c3ccc(F)cc3c2C1)c1ccc(F)cc1`, 33.9% (active); in that of `CCc1ccc(S(=O)(=O)Nc2cc3c(cc2N2CCCCC2)n(C)c(=O)c(=O)n3C)cc1`, 4.78%.
For `COc1ccccc1N1CCN(c2ccc([N+](=O)[O-])nc2)CC1`, the inhibition was -2.36%.
Take `CCc1ccccc1N(CC(=O)NCCSCc1ccco1)S(C)(=O)=O`: the inhibition is -3.47%.
As to `CC(C)N1CCC(NC(=O)Nc2ccccc2)CC1`, the inhibition was -11.8%.
With `CCOC(=O)C1=C(C)NC(SC)=NC1c1ccccc1` (configuration not stated), the inhibition was -17%.
`CCC(Cc1ccccc1)NC(=O)C1CCCCC1` (configuration not stated): the inhibition was -7.32%.
In the case of `COc1ccc2oc(=N)c(C(=O)Nc3ccc(Br)cc3)cc2c1` it was -2.95%; in that of `CCC(=O)c1ccc(N2CCN(C(=O)c3cc([N+](=O)[O-])ccc3F)CC2)c(F)c1`, 8.34%; in that of `CCc1ccc(NC(=O)CN2C(=O)COc3ccc(S(=O)(=O)N4CCCC4)cc32)cc1`, -5.64%.
`CCN(CC)CCCNC(=O)CCn1nc(-c2ccc(Cl)cc2)ccc1=O`: the inhibition was 11%.
In the case of `O=C(NCCNc1ccccc1[N+](=O)[O-])c1ccccc1F` it was 2.99%.
In the case of `N=c1c2c(-c3ccccc3)c(-c3ccccc3)n(Cc3ccccc3)c2ncn1CCCO` it was 27.3% (active); in that of `CCOc1ccc(NC(=O)C2CCN(C(=O)N3CCOc4ccccc43)CC2)cc1`, 5.19%.
In the case of `NC(=O)COc1ccccc1C(=O)NC12CC3CC(CC(C3)C1)C2` it was -4.36%; in that of `CCc1cccc(C)c1NS(=O)(=O)c1c(C)nc2sccn2c1=O`, -6.98%; in that of `Cc1ccc(NC(=O)C2CC(c3ccc(F)cc3)=NO2)cc1` (configuration not stated), -5.41%.
With `S=C(NCCCc1ccccc1)Nc1ccc(Br)cc1`, the inhibition was -16.1%.
In the case of `O=C(O)c1ccc(S(=O)(=O)N2CCOCC2)o1` it was 1.56%; in that of `Cc1ccc(CNCc2ccc3c(c2)OCO3)c(C)c1`, -3.64%.
In the case of `CCC(C)c1ccccc1NC(=O)CN(C)CC(=O)Nc1ccccc1SC` (configuration not stated) it was 31.4% (active); in that of `O=c1cc(CSc2ccccn2)nc(N2CCN(c3ccccc3)CC2)[nH]1`, -6.4%; in that of `N#Cc1ccccc1NC(=O)c1ccc2c(c1)OCO2`, -3.22%.
In the case of `Cc1occc(=O)c1OCc1c(Cl)cccc1Cl`, the inhibition is -7.63%.
For `COCCNC(=O)C(c1ccc(C)o1)N(Cc1ccccc1)C(=O)Cn1nnc2ccccc21` (configuration not stated), the inhibition was -3%.
Take `CCOC(=O)C1(Cc2ccccc2C(F)(F)F)CCN(C(=O)c2cc(C)n(C)n2)CC1`: the inhibition was -2.9%.
In the case of `CCc1ccc(NC(=O)c2ccc(Cn3cc([N+](=O)[O-])cn3)cc2)cc1` it was 23.8% (active); in that of `COc1ccc(C2=NN(C(=O)c3ccccc3C(=O)O)C(c3ccccc3O)C2)cc1` (configuration not stated), 1.53%; in that of `O=C(Nc1ccccc1C(=O)O)c1ccc(N2C(=O)C3CC=CCC3C2=O)cc1` (configuration not stated), -9.35%.
In the case of `COc1ccccc1N1CC(C(=O)Nc2nnc(SCC(=O)NC(C)C)s2)CC1=O` (configuration not stated) it was -8.06%; in that of `COc1ccccc1CN1CCN(C(c2ccccc2)c2ccccc2)CC1`, -16.5%.
In the case of `CCCC(=O)N1CCc2[nH]c3ccccc3c2C1` it was 1.42%; in that of `O=C(NCCCN1CCOCC1)c1cc(-c2ccccc2F)no1`, -6.4%; in that of `CCOc1ncccc1C(=O)NCCc1ccc(OC)cc1`, 24.6% (active).
As for `CCOCCCn1c(SCC(=O)Nc2cc(OC)ccc2OC)nc2ccccc2c1=O`, the inhibition is -10.2%.
Turning to `CC(C)[C@H](NC(=O)N1CCn2c1nc1ccccc12)C(=O)NC1CC1`, the inhibition is -2.43%.
In the case of `COC(=O)c1cc(S(=O)(=O)Nc2ccc(C)c(F)c2)c[nH]1` it was 4.7%; in that of `O=C(CSCc1ccc([N+](=O)[O-])cc1)Nc1cccc(C(=O)Nc2ccccc2C(=O)O)c1`, -8.22%; in that of `COc1ccccc1CNC(=O)COc1ccc(C)nc1[N+](=O)[O-]`, 25.7% (active).
In the case of `CC1CN(C(=O)c2cc(COc3c(F)cccc3F)on2)CCN1C` (configuration not stated) it was 5.39%; in that of `CC(C)NC(=S)N1CCN(C(c2ccccc2)c2ccccc2)CC1`, -13.9%; in that of `COc1ccc2[nH]c(=O)c(C3c4cc(OC)c(OC)cc4CCN3C(=O)c3ccco3)cc2c1` (configuration not stated), -13.4%.
In the case of `CCCCSCCCNC(=O)C1CCC(CNS(=O)(=O)c2ccc(NC(C)=O)cc2)CC1` (configuration not stated) it was 3.79%; in that of `COc1cccc(CNS(=O)(=O)c2ccc3c(c2)CC(C)N3C(=O)C2CCC2)c1` (configuration not stated), 17.9%.
As for `O=C(CN1C(=O)/C(=C/c2ccccc2F)Sc2ccccc21)NCc1cccnc1`, the inhibition is 40.7% (active).
In the case of `COc1ccc(C)cc1NC(=O)NCCCCc1ccccc1` it was 28.4% (active); in that of `Cc1ccc(N2CCN(c3ccc([N+](=O)[O-])cn3)CC2)c(C)c1`, 15.6%; in that of `Cc1cccc(NC(=O)c2nc(S(=O)(=O)Cc3ccccc3)ncc2Cl)c1`, 9.7%.
As to `CC(C(=O)N1CCN(c2ccccc2F)CC1)c1ccc([N+](=O)[O-])cc1` (configuration not stated), the inhibition was 35.6% (active).
In the case of `COc1ccc(S(=O)(=O)NCCc2c[nH]c3ccccc23)cc1OC` it was -6.73%.
As to `COc1ccc(OCc2nnc3n2N=C(c2ccccc2)C(CC(=O)O)S3)cc1` (configuration not stated), the inhibition is -5.82%.
In the case of `O=C(Cc1ccccn1)c1ccc(O)cc1O` it was 1.18%.
Regarding `Clc1ccc(-c2cc(C3CCNCC3)[nH]n2)c(Cl)c1`, the inhibition is 28.3% (active).
In the case of `O=C(Nc1ccccc1Cl)Nn1cnnc1` it was -16.3%; in that of `CS(=O)(=O)c1ccc(Cl)c(NC(=O)Nc2ccccc2)c1`, 4.03%.
Turning to `Cc1ccc(CNC(=O)C2CCN(S(=O)(=O)c3ccc4nc5c(c(C(=O)O)c4c3)CC(C)CC5)CC2)cc1` (configuration not stated), the inhibition was 27.2% (active).
In the case of `Cc1ccc(CN2CCNC(=O)C2CC(=O)NCc2csc(C(C)C)n2)cc1` (configuration not stated) it was 7.42%; in that of `O=C(NCCc1c[nH]c2ccc(Cl)cc12)c1ccc([N+](=O)[O-])cc1`, 7.45%; in that of `CSc1nc2ccc(S(=O)(=O)N3CCc4ccccc43)cc2s1`, -0.77%.
In the case of `O=[N+]([O-])c1cccc(/C=N/Nc2ncc(Br)cn2)c1` it was -6.1%; in that of `CCC(C(=O)Nc1ccc2c(c1)OCCO2)c1ccccc1` (configuration not stated), -8.4%.
In the case of `C=CCSc1nsc(NC(=O)Nc2cccc(C(C)=O)c2)n1` it was 32.5% (active); in that of `O=C(Nc1cccc(Cl)c1N1CCOCC1)c1cccnc1`, -1.34%; in that of `O=C(Cn1cnc2ccccc21)Nc1ccccc1-c1ccccc1`, -5.35%.
With `c1ccc2c(c1)CSc1sccc1C2=C1CCNCC1`, the inhibition was 24.5% (active).
In the case of `COc1ccccc1C1C2=C(COC2=O)Nc2cc3c(cc21)OCO3` (configuration not stated) it was 3.72%; in that of `Cn1nccc1/C=N\NC(=O)c1ccc(Cl)cc1`, -6.59%; in that of `CCN(CC)Cc1c(C(=O)OC)nnn1-c1nonc1N`, 36.6% (active).
In the case of `CCOc1ccc2nc(N(CCN(C)C)C(=O)c3ccc4ccccc4c3)sc2c1` it was 3%.
Consider `O=C(OCC1O[C@@H](OC(=O)c2cc(O)c(O)c(O)c2)[C@@H](OC(=O)c2cc(O)c(O)c(O)c2)[C@@H](OC(=O)c2cc(O)c(O)c(O)c2)[C@@H]1OC(=O)c1cc(O)c(O)c(O)c1)c1cc(O)c(O)c(O)c1` (some centres not stated), for which the inhibition is -5.26%.
Regarding `CCn1ccnc1CN(C)C(=O)c1cc(COc2ccc(-n3cncn3)cc2)on1`, the inhibition was -16.5%.
In the case of `Cc1cc(C(=O)COC(=O)c2cccs2)c(C)n1-c1c(C)n(C)n(-c2ccccc2)c1=O`, the inhibition is -14.8%.
`Cc1ccc(S(=O)(=O)N2CCC(C)CC2)cc1C(=O)NCc1ccccn1`: the inhibition was -11.1%.
In the case of `O=C(CSc1nnc(-c2ccco2)o1)NCC(=O)c1ccccc1` it was 37.5% (active).
On to `COc1ccc(C(=O)CSc2nnc(COc3ccccc3)n2Cc2ccco2)cc1`, for which the inhibition is 42.3% (active).
In the case of `O=S(=O)(Nc1ccc2[nH]ncc2c1)c1ccccc1Cl` it was 6.14%; in that of `COc1ccc(C2CC(c3ccccc3)Nc3ncnn32)cc1` (configuration not stated), 12.2%; in that of `CCC(=O)Nc1ccc(S(=O)(=O)Nc2c(NC)c3ccccc3oc2=O)cc1`, -6.83%.
In the case of `O=C(Nc1c2c(nn1-c1ccccc1)CS(=O)(=O)C2)C1CCCC1` it was 4.15%; in that of `Cc1cc(Cl)ccc1OCCCC(=O)NCc1ccncc1`, 2.96%; in that of `CCn1c(C)cc(=O)cc1-c1ccc(Cl)cc1`, 12.6%.
In the case of `COc1ccc(N=C2SC(C(=O)Nc3ccc(F)cc3)CC(=O)N2C)cc1` (configuration not stated) it was 26.4% (active); in that of `c1ccc(-c2cc(-c3nnc4sc(-c5ccccn5)nn34)[nH]n2)cc1`, -17.3%; in that of `Cc1c(CN2CCC(n3nccc3NC(=O)CCc3ccccc3)CC2)cnn1C`, 0.34%.
`OC(CNCC1CCCO1)Cn1c2ccc(Br)cc2c2cc(Br)ccc21` (configuration not stated): the inhibition is 25.7% (active).
In the case of `CCN(CC)c1ccc(C2C3CCCCC3(O)CCN2CC(=O)Nc2ccccc2)cc1` (configuration not stated) it was 0.06%; in that of `CC(C)c1nnc(NC(=O)COC(=O)/C=C/c2ccc([N+](=O)[O-])cc2)s1`, -6.73%.
As to `CC(C)OC(=O)CN1C(=O)C(=O)c2ccccc21`, the inhibition is -2.31%.
In the case of `CCOc1ccc(Cn2nnc(C(=O)Nc3ccc(OC)cc3OC)c2N)cc1` it was 17.7%.

Source of the values: PubChem BioAssay AID1861 (The Scripps Research Institute Molecular Screening Center, 2009).
